Screening data deposited in PubChem by National Center for Advancing Translational Sciences (NCATS).
TR SRC2 fluor cs: alters Texas Red total fluorescence, flagging assay interference; TRb/SRC2 Texas Red total fluorescence interference; Potency, µM (top dose mostly 106 µM); actives 0.29% (n = 280,000); AID 1479; active = well fitted curve in either direction with a large enough effect; inconclusive = small, poorly fitted or top-dose-only effect
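Human TRb ligand-binding domain at 0.6 uM with 20 nM Texas Red SRC2 peptide in Tris buffer containing 1 uM T3 and 5% DMSO, incubated with compound 5 h at ambient temperature. Total fluorescence (555/632 nm) calculated as parallel + 2 × perpendicular.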
Tau fibril FP: blocks human tau fibril formation measured by polarization | P10636 | K18 P301L tau heparin fibrillization, Alexa594 FP, 6 h | Potency, µM (highest dose often 57.7 µM), most hits filed as inhibitors | actives 0.39% (n = 280,000) | AID 1468; also: nearly all actives have a fitted effect of over 55% in size
Target sequence (P10636 561-689 P618L limits assumed): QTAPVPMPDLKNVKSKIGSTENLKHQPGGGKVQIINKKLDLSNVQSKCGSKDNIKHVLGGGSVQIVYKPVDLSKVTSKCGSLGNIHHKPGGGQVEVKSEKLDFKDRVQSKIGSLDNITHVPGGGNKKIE
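Human tau K18 […] P301L fragment, 15 uM unlabeled plus 0.24 uM Alexa 594-labeled tau (final), with compound and 20 uM heparin in 100 mM sodium acetate pH 7; 6 hr at 37 C, then Alexa 594 FP read.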
TRb-SRC2 inh: inhibitors of human thyroid hormone receptor beta-SRC2 interaction; P10828; TRbeta-SRC2 peptide binding, fluorescence polarization; receptor liganded with 1 µM T3; Potency, µM (highest dose often 106 µM), usual class: inhibitors; actives 0.065% (n = 280,000); AID 1469; also: nearly all actives have a fitted effect of over 50% in size
Target sequence (P10828 whole entry, looked up): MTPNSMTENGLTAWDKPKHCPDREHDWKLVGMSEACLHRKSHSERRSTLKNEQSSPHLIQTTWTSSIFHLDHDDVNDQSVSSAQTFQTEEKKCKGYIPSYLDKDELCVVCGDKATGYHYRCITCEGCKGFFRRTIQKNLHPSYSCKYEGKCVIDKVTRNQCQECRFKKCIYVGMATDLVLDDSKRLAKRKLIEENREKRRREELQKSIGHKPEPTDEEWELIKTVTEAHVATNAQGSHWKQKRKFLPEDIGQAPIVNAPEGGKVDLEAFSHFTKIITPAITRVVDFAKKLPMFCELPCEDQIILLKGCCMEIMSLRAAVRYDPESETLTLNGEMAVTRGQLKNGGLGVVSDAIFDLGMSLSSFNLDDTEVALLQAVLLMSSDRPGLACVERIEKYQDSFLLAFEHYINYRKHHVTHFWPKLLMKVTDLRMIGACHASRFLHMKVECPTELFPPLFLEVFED
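Assay buffer: 20 mM Tris-HCl, 100 mM NaCl, 10% glycerol, 1 mM EDTA, 0.01% NP-40, 1 mM DTT, 1 uM T3, 5% DMSO; TRb LBD 0.6 uM, Texas Red SRC2 20 nM; FP after 5 hr.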
Tau ThT inhib: blocks human tau fibril formation measured by thioflavin T | actives 2.1% (n = 270,000) | recombinant tau K18 P301L, heparin-induced fibrillization, ThT fluorescence | Potency, µM (doses to about 57.4 µM), most hits filed as inhibitors; also: nearly all actives have a fitted effect of over 55% in size
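Aggregation was driven by heparin (20 uM final) acting on recombinant tau […] bearing P301L in 100 mM sodium acetate pH 7; fibrils were detected with Thioflavin T.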
Tau fluor cs: counter-screen for tau fibril formation inhibitors | tau K18 P301L Alexa594 fluorescence, heparin fibrillization | Potency, µM (highest dose often 57.7 µM) | actives 0.93% (n = 280,000); also: nearly all actives have a fitted effect of over 55% in size
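Human tau K18 P301L (15 uM unlabeled, 0.24 uM Alexa 594-labeled) in 100 mM sodium acetate pH 7 with 20 uM heparin, 6 hr at 37 C. ThT 30 uM added, 1 hr ambient; Alexa 594 FP and total fluorescence read at 555/632 nm.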
Of the large screens only hits and unclear results are named; the others gave an inactive call; [ ] = remark or other dose. Compounds with a hit are over-represented: about 3% of the library has one in this group of screens. Unless noted, calls follow the shape of the dose curve; as a rule, active = well fitted curve in the direction sought with a large enough effect; inconclusive = small, poorly fitted or top-dose-only effect, or another doubt; inactive = no such curve, though single readings can be large; an effect the other way counts as inactive or inconclusive.

CCNc1ccc(Br)cc(C(=O)/C=C/c2ccc(Cl)cc2)c1=O	Tau fibril FP inconclusive, Tau ThT inhib 14.1µM, Tau fluor cs inconclusive
Cc1cccc(CC(=O)NC2CC(=O)N(c3ccccc3)C2)c1 (stereo not given)	none
CCOc1cc(/C=C2\NC(=S)N(c3c(C)n(C)n(-c4ccccc4)c3=O)C2=O)ccc1O	none
O=C(Nc1ccccc1C(F)(F)F)c1noc2c1CCCCC2	none
O=S1(=O)C=C(Sc2nc3cc(Cl)ccc3o2)c2ccccc21	Tau fibril FP 25µM, Tau ThT inhib inconclusive, Tau fluor cs 7.1µM[quencher]
Cc1ccc(N=C2NC(=O)/C(=C/c3cn(C)c4ccccc34)S2)cc1C	Tau ThT inhib 4µM, Tau fluor cs inconclusive
CCOC(=O)N1CCN(c2ncnc3c2[nH]c2ccc(F)cc23)CC1	Tau ThT inhib inconclusive
O=C1Nc2ccccc2C1Cc1ccc(Br)cc1 (stereo not given)	none
CCOc1cc(/C=N/NC(=O)c2cccs2)cc([N+](=O)[O-])c1O	Tau ThT inhib 10µM, Tau fluor cs inconclusive
CCCCn1c(N)c(-c2nc3ccccc3o2)c2c([N+](=O)[O-])nn(CC)c(=O)c21	none
CCCCN(C)C(=O)CN1C(=O)c2cccnc2Oc2ccc(Cl)cc21	none
Cc1ccc(CC2CC(=O)N(Cc3ccco3)C2=O)cc1 (stereo not given)	none
CN1/C(=C/C(=S)NC(=O)C2(C)CC2(Cl)Cl)C(C)(C)c2ccccc21 (stereo not given)	Tau ThT inhib 13µM
COc1cccc(OCCNc2cc(N3CCCCC3)ccc2[N+](=O)[O-])c1	Tau ThT inhib inconclusive, Tau fluor cs inconclusive
Cc1ccc2c(=O)cc(C(=O)Nc3c(C(=O)c4ccc(F)cc4)oc4ccccc34)oc2c1C	none
COc1ccc(N/N=C(/C(N)=O)C2=NC(C)(C)Cc3ccccc32)cc1	Tau ThT inhib 7.94µM, Tau fluor cs inconclusive
CCN(Cc1ccccc1)c1ccc(/C=N/NS(=O)(=O)c2cccc([N+](=O)[O-])c2)cc1	Tau ThT inhib inconclusive, Tau fluor cs 7.9µM[quencher]
CCCCNc1cc(N2CCN(C3CCCCC3)CC2)c2noc3c2c1C(=O)c1ccccc1-3	Tau ThT inhib 15.8µM, Tau fluor cs inconclusive
C=CCNC(=O)c1ccc([N+](=O)[O-])c(Cl)c1	none
Cc1ccc(O)c(C(=O)/C=C/c2ccc3c(c2)OCCO3)c1	Tau ThT inhib 16µM
CC(c1ncncc1F)[C@](O)(Cn1cncn1)c1ccc(F)cc1F (stereo not given in full)	none (no result: Tau fibril FP, Tau ThT inhib, Tau fluor cs)
c1csc(C2Nc3cccc4cccc(c34)N2)c1	Tau fibril FP inconclusive, Tau ThT inhib 11.2µM, Tau fluor cs 15.8µM[quencher]
CCc1ccc(OCC(=O)NCC(c2ccc(Cl)cc2)N2CCOCC2)cc1 (stereo not given)	TR SRC2 fluor cs 10µM[quencher]
O=C(/C=C/c1ccc(O)cc1)c1ccccc1O	Tau ThT inhib 18µM, Tau fluor cs inconclusive
O=C(Nc1cc(C(=O)Nc2ccc(S(=O)(=O)O)cc2S(=O)(=O)O)cc(C(=O)Nc2ccc(S(=O)(=O)O)cc2S(=O)(=O)O)c1)Nc1cc(C(=O)Nc2ccc(S(=O)(=O)O)cc2S(=O)(=O)O)cc(C(=O)Nc2ccc(S(=O)(=O)O)cc2S(=O)(=O)O)c1	Tau fibril FP 14µM, Tau ThT inhib inconclusive
CCOC(=O)c1c(C)oc2ncnc(Nc3cc(C)cc(C)c3)c12	Tau fibril FP inconclusive
Nc1ccccc1Nc1cc(-c2cccc(Cl)c2)nn1-c1ccccc1	Tau fibril FP inconclusive, Tau ThT inhib inconclusive, Tau fluor cs 13µM[quencher]
CN1c2cccc3cccc(c23)N(C)C1c1cccs1	Tau ThT inhib inconclusive, Tau fluor cs inconclusive
N#CC1=C2SCN(c3ccccc3)CN2C(=O)CC1c1c(Cl)cccc1Cl (stereo not given)	Tau fibril FP 25µM, Tau ThT inhib 32µM
CCn1c(=O)cc(SCC(=O)N2CCN(C3CCCCC3)CC2)c2ccccc21	none
O=C(/C=C/c1ccccc1)c1cc(Br)ccc(=O)c1O	TR SRC2 fluor cs inconclusive, Tau fibril FP inconclusive, Tau ThT inhib 14µM, Tau fluor cs inconclusive
CCCCCCCc1cc2c(cn1)=C(OC)C(C)(OC(C)=O)C(=O)C=2Cl (stereo not given)	none
Cc1cccc(NC(=O)c2ccc(N3CCOCC3)c([N+](=O)[O-])c2)n1	Tau ThT inhib inconclusive
N#CC1=C2SCN(Cc3ccccc3)CN2C(=O)CC1c1ccccc1F (stereo not given)	Tau fibril FP inconclusive, Tau ThT inhib inconclusive
N=C1S/C(=C\c2ccc(-c3ccccc3C(=O)O)o2)C(=O)N1c1ccc2c(c1)OCO2	Tau ThT inhib 3.55µM
Cc1cccc(N=Nc2c(C)[nH]n(C(N)=S)c2=O)c1C	Tau ThT inhib 7.9µM
COc1cccc(NC(=O)/C=C/c2ccc([N+](=O)[O-])cc2)c1	none (no result: Tau ThT inhib)
O=C(Nc1nnc(S(=O)(=O)N2CCN(c3ccc(F)cc3)CC2)s1)c1ccc(Cl)cc1	TR SRC2 fluor cs inconclusive, Tau ThT inhib inconclusive
Cc1ccc(Cl)cc1NC(=O)c1oc2ccc(S(=O)(=O)N(C)C3CCCCC3)cc2c1C	none
CCOC(=O)c1ccc(N/N=C/c2cc(Br)cc([N+](=O)[O-])c2O)cc1	Tau ThT inhib 0.45µM, Tau fluor cs 0.71µM[quencher]
CC(C)(CSc1ncccn1)NS(=O)(=O)c1ccccc1	none
COc1ccc(C(=O)c2cn(CC(=O)Nc3ccc4c(c3)OCCO4)c3ccc(OC)cc3c2=O)cc1	none
O=C1Nc2ccc(Br)cc2/C1=C/C(=O)c1ccc2c(c1)OCO2	Tau ThT inhib 25µM, Tau fluor cs inconclusive
Cc1cccc(OCCCC(=O)Nc2ccc(N(C)C)cc2)c1	Tau ThT inhib 12.6µM
COc1ccccc1CNc1nccn(-c2ccccc2)c1=O	none
CCOc1ccc(NC2C=CS(=O)(=O)C2)cc1 (stereo not given)	Tau ThT inhib 35.5µM
COc1ccc(-n2c(/C=C/c3c(C)[nH]c4ccccc34)nc3ccccc3c2=O)cc1	none
Cc1ccc(NC(=O)Cn2nnc(-c3ccccc3)n2)c(C)c1	none
N#C/C(=C\c1ccc(N2CCOCC2)o1)C(=O)Nc1ccc(O)cc1	Tau ThT inhib 14µM
CCOc1ccc(C(=O)Nc2ccc3c(c2)OCCO3)cc1Br	Tau ThT inhib inconclusive, Tau fluor cs 16µM[quencher]
CCN1/C(=C/c2ccc3cc(C)ccc3[n+]2C)Sc2ccc3sccc3c21	Tau ThT inhib 1.58µM, Tau fluor cs 3.16µM[fluorescent]
CCOc1ccccc1NC(=O)CN(CCc1ccccc1)S(=O)(=O)c1ccc(C)cc1	TR SRC2 fluor cs 0.0316µM[quencher]
CCOc1ccc(N(C)S(=O)(=O)c2ccc(C)c(C(=O)OCC(=O)c3c[nH]c4ccccc34)c2)cc1	Tau fibril FP 8.9µM, Tau fluor cs inconclusive
CCOc1ccccc1NS(=O)(=O)c1ccc2[nH]c3c(c2c1)CCCCC3	Tau fluor cs inconclusive
